Laboratory results as given in PubChem BioAssay.

Assay: compounds binding Alexa647 anti-His antibody – biochemical, small-molecule microarray, 635 nm fluorescence, artefact control for SMM control protein annotation, primary screen (AID 1128);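 further: score merges feature fluorescence with signal-to-noise for each printed compound spot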
Details: higher = more signal

Row | SMILES | composite z-score
1 | COCC(=C=CC[C@@H](O)c1ccc(CO)o1)CCO | -0.145
2 | CC(C)N1C(=O)c2ccccc2[C@@H](C(=O)NCCCN(C)C)[C@@H]1c1ccc(CO)cc1 | 0.0674
3 | C=C[C@@H](COC(C)=O)N(Cc1ccc([N+](=O)[O-])cc1)S(=O)(=O)c1ccc(Br)cc1 | 1.6
4 | CC(C)C(=C=CC[C@@H](O)c1ccccc1OCCO)C[C@@H](O)c1ccccn1 | -0.131
5 | C=CCNC(=O)[C@@H]1[C@H]2C(=O)O[C@H](c3ccccc3)[C@H](c3ccccc3)N2[C@H](c2ccc(O)cc2)[C@@]12C(=O)N(C(=O)OCCOC)c1ccccc12 | 1.92
6 | CC(C)(C)OC(=O)CC[C@@]1(C(=O)NCCN2CCOCC2)N=C(c2ccc(OCCCO)cc2)O[C@@H]1c1ccccc1 | 1.37
7 | N#Cc1ccc(NN2C(C(O)C3CCCCC3)C=CC3C(=O)N(c4ccccc4)C(=O)C32)cc1 (stereo not given) | 0.422
8 | C=CCN1C(=O)[C@]2(O[C@H](CCO)[C@@H]([Si](C)(C)c3ccc(OC)cc3)[C@@H]2C)c2cc(NC(=O)[C@H](C)O)ccc21 | 1.58
9 | O=C1O[C@H](c2ccccc2)[C@H](c2ccccc2)N2[C@H]1[C@@H](C(=O)N1CCN(c3ncccn3)CC1)[C@]1(C(=O)Nc3ccccc31)[C@H]2c1ccc(OCCO)cc1 | 1.39
10 | O=C1OCCC/C=C\[C@H]2OC34C=CCN(Cn5nnc6ccccc65)C(=O)[C@H]3N(CCCCCO)C(=O)[C@@H]4C12 (stereo not given in full) | 0.123
11 | COc1cc2c(cc1OC)CN(C(=O)[C@@H]1[C@H]3C(=O)O[C@H](c4ccccc4)[C@H](c4ccccc4)N3[C@H](c3ccccc3OCCO)[C@@]13C(=O)Nc1ccc(C#CCNC(N)=O)cc13)CC2 | 1.62
12 | COC(=O)[C@@]1(Cc2ccccc2)[C@H]2c3cc(C(=O)N4CCCC4)n(C)c3C[C@H]2CN1C(=O)c1ccccc1 | 1.95
13 | O=C1O[C@H](c2ccccc2)[C@H](c2ccccc2)N2[C@H]1[C@@H](C(=O)Nc1nc3ccccc3s1)[C@]1(C(=O)Nc3ccccc31)[C@H]2c1ccc(O)cc1 | 0.156
14 | CCN(CC)c1ccc(N2CC=CC34O[C@@H]5C=CCCOC(=O)C5[C@H]3C(=O)N(CCCCCO)[C@@H]4C2=O)cc1 (stereo not given in full) | 0.0436
15 | COCCOC(=O)N1C(=O)[C@@]2(c3cc(C#CCC(C(=O)OC)C(=O)OC)ccc31)[C@H](c1ccc(O)cc1)N1[C@H](c3ccccc3)[C@H](c3ccccc3)OC(=O)[C@H]1[C@@H]2C(N)=O | 1.54
16 | NC(=O)NCC#Cc1ccc2c(c1)[C@]1(C(=O)N2)[C@H](C(=O)N2CCCCCCC2)[C@H]2C(=O)O[C@H](c3ccccc3)[C@H](c3ccccc3)N2[C@@H]1c1ccc(OCCO)cc1 | -0.132
17 | CC(C)N1CC=CC23O[C@@H]4C=CCOC(=O)[C@@H]4[C@H]2C(=O)N(CCO)[C@@H]3C1=O (stereo not given in full) | 0.386
18 | COc1ccc(CCNC(=O)[C@@]2(c3ccc([N+](=O)[O-])cc3)CC(=O)N(CC34CC5CC(CC(C5)C3)C4)[C@@H]2c2ccc(CO)cc2)cc1 | 1.59

Row | SMILES | composite z-score
19 | COCCOC(=O)N1C(=O)[C@@]2(c3ccccc31)[C@H](C(=O)NC[C@H](O)c1ccccc1)[C@H]1C(=O)O[C@H](c3ccccc3)[C@H](c3ccccc3)N1[C@@H]2c1ccc(OCCO)cc1 | 0.791
20 | COc1ccc(C(O)C2C=CC3C(=O)NC(=O)C3N2Nc2ccccn2)cc1OCc1ccccc1 (stereo not given) | 0.834
21 | COCCOC(=O)N1C(=O)[C@@]2(c3cc(C#CC4=CCCCC4)ccc31)[C@H](C(=O)NC[C@H](O)c1ccccc1)[C@H]1C(=O)O[C@H](c3ccccc3)[C@H](c3ccccc3)N1[C@@H]2c1ccc(O)cc1 | 0.0524
22 | COc1ccc([Si](C)(C)[C@@H]2[C@@H](CCn3cc([C@H](O)c4ccccc4)nn3)O[C@]3(C(=O)N(Cc4ccc(N5C(=O)c6cccc7cccc5c67)cc4)c4ccccc43)[C@H]2C)cc1 | 0.448
23 | [N-]=[N+]=NCc1ccccc1C[C@]1(C(=O)O)N=C(c2ccc(OCCCO)cc2)O[C@H]1c1ccccc1CN=[N+]=[N-] | 1.25
24 | CC(C)NC(=O)[C@@H]1c2ccccc2C(=O)N(Cc2ccccc2)[C@H]1c1ccc(CO)cc1 | 0.166
25 | COCCOC(=O)N1C(=O)[C@@]2(c3cc(C#CCNC(N)=O)ccc31)[C@H](c1ccccc1OCCO)N1[C@H](c3ccccc3)[C@H](c3ccccc3)OC(=O)[C@H]1[C@@H]2C(N)=O | 0.208
26 | O=C1C2C=CC(C(O)c3ccc(B(O)O)cc3)N(Nc3ccccc3)C2C(=O)N1c1ccccc1 (stereo not given) | 0.56
27 | COC(=O)[C@@]1(Cc2ccc(F)cc2)[C@H]2c3cc(C(=O)N(C)C)n(CCc4ccccn4)c3C[C@H]2CN1C(=O)c1ccccc1 | 1.47
28 | Cc1ccc(S[C@]2(C(=O)NC3CC3)CC(=O)N(Cc3ccccc3)[C@@H]2c2ccc(CO)cc2)cc1 | 0.116
29 | O=C1C2C=CC(C(O)c3ccc(F)cc3)N(Nc3ccccc3)C2C(=O)N1c1ccccc1 (stereo not given) | 1.33
30 | Cc1cc(C)c(C(O)C2C=CC3C(=O)N(C)C(=O)C3N2Nc2ccccc2)c(C)c1 (stereo not given) | 1.83
31 | [N-]=[N+]=NCc1ccccc1C[C@]1(C(=O)NCCN2CCOCC2)N=C(c2ccc(OCCCO)cc2)O[C@H]1c1ccccc1N=[N+]=[N-] | 0.853
32 | O=C(OCCF)C1=CCC(c2cccc(Cl)c2)O1 (stereo not given) | 0.1
33 | [N-]=[N+]=NCc1ccccc1C[C@]1(C(=O)NCC(O)CO)N=C(c2ccc(OCCCO)cc2)O[C@H]1c1ccccc1N=[N+]=[N-] (stereo not given in full) | 2.99
34 | COCC1=C2[C@@H](CCc3ccccc3)OB(O)C[C@@H]2[C@@H]2C(=O)N(Cc3ccccc3)C(=O)[C@@H]2C1 | -0.0926
35 | [N-]=[N+]=Nc1ccccc1[C@H]1OC(c2ccc(OCCCO)cc2)=N[C@@]1(CCS(=O)(=O)c1ccccc1)C(=O)O | 1.2
